From PubChem BioAssay (NCI) come the findings set out here.

Test systems include SK-MEL-2 melanoma; EKVX NSCLC; SN12C renal; UO-31 renal; TK-10 renal; ACHN renal; CAKI-1 renal; A498 renal; CCRF-CEM leukemia; MOLT-4 leukemia; SR leukemia; RPMI-8226 leukemia; OVCAR-8 ovarian; OVCAR-5 ovarian; OVCAR-4 ovarian; SK-OV-3 ovarian; IGROV1 ovarian; OVCAR-3 ovarian; HS 578T breast; NCI/ADR-RES ovarian.
Holding throughout (experiment): NCI-60 one-dose screen, 48 h (100 = growth as untreated, 0 = no growth, -100 = all killed)
What all share (conditions): 10 µM unless noted

Each structure is given as a SMILES string. Compounds without any hit were thinned out: in the full panel of roughly 83,000, 20% have a hit.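 Each cell line was grown in a 96-well plate and treated with one concentration of compound for 48 hours. Values below 10 were considered active.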 Values without a mark were called inactive. Active and inactive are the calls of the source.

`NC1=C(Cl)C(=O)c2ccc(S(N)(=O)=O)cc2C1=O`: the growth in the assay on SK-MEL-2 melanoma is -73.6% (active); in the assay on EKVX NSCLC, -77.6% (active); in the assay with SN12C renal, -67.5% (active); in the assay with UO-31 renal, -95.9% (active); in the assay on TK-10 renal, -16.5% (active); with ACHN renal, -95.6% (active). Also, the growth was -63.8% (active) with CAKI-1 renal; -99.5% (active) in the assay on A498 renal; 20.1% in the assay with CCRF-CEM leukemia; 11.8% with MOLT-4 leukemia; 2.63% (active) with SR leukemia; -0.705% (active) in the assay on RPMI-8226 leukemia. For the same compound, the growth with OVCAR-8 ovarian was -53.9% (active); in the assay with OVCAR-5 ovarian, -87.7% (active); with OVCAR-4 ovarian it was -100% (active); in the assay on SK-OV-3 ovarian, -45.3% (active); in the assay on IGROV1 ovarian it was -85.5% (active); with OVCAR-3 ovarian, -95.5% (active). In addition, the growth in the assay with HS 578T breast was -21% (active); in the assay on NCI/ADR-RES ovarian it was -30.7% (active).
On to `O=C(CN1C(=O)/C(=C/c2ccc(Cl)cc2)SC1=S)NCCCN1CCOCC1`, for which the growth in the assay on SK-MEL-2 melanoma was 111%; in the assay with EKVX NSCLC it was 90.7%; in the assay with SN12C renal it was 94.7%; in the assay on UO-31 renal, 83.2%; in the assay with TK-10 renal, 117%; with ACHN renal it was 94.6%. Further, the growth in the assay on CAKI-1 renal is 89.4%; with A498 renal it was 104%; in the assay with CCRF-CEM leukemia, 105%; in the assay on MOLT-4 leukemia, 102%; in the assay with SR leukemia, 97.8%; in the assay on RPMI-8226 leukemia, 96%. Further, the growth in the assay on OVCAR-8 ovarian is 103%; in the assay with OVCAR-5 ovarian, 103%; in the assay on OVCAR-4 ovarian, 93.5%; in the assay on SK-OV-3 ovarian, 97.8%; with IGROV1 ovarian, 108%; in the assay with OVCAR-3 ovarian, 101%. For the same compound, the growth in the assay with HS 578T breast is 84.2%; with NCI/ADR-RES ovarian, 99.9%.
On to `Cc1cc(C)nc(SC2=C(Nc3ccc(O)cc3)C(=O)N(Cc3ccccc3)C2=O)n1`, for which the growth in the assay on SK-MEL-2 melanoma was 96.1% [40 µM]; in the assay with EKVX NSCLC it was 77.4% [40 µM]; in the assay on SN12C renal, 94.3% [40 µM]; in the assay on UO-31 renal, 70.8% [40 µM]; in the assay on TK-10 renal, 110% [40 µM]; in the assay on ACHN renal, 93.4% [40 µM]. Also, the growth was 64.4% [40 µM] in the assay on CAKI-1 renal; 112% [40 µM] in the assay with A498 renal; 39.1% [40 µM] with CCRF-CEM leukemia; 58% [40 µM] in the assay on MOLT-4 leukemia; 73.6% [40 µM] in the assay with SR leukemia; 38.8% [40 µM] in the assay on RPMI-8226 leukemia. Further, the growth is 111% [40 µM] in the assay with OVCAR-8 ovarian; 120% [40 µM] with OVCAR-5 ovarian; 85.6% [40 µM] with OVCAR-4 ovarian; 94.3% [40 µM] in the assay on SK-OV-3 ovarian; 81.4% [40 µM] in the assay on IGROV1 ovarian; 80.9% [40 µM] in the assay on OVCAR-3 ovarian. The growth in the assay on HS 578T breast is -13.2% [40 µM] (active); in the assay on NCI/ADR-RES ovarian it was 69% [40 µM].
For `O=C1c2ccccc2C(=O)c2c(N=Nc3[nH]c(=S)[nH]c3O)cccc21`, the growth in the assay on SK-MEL-2 melanoma is 24.4%; in the assay on EKVX NSCLC, 41.6%; with SN12C renal, 35.3%; in the assay on UO-31 renal, 26.9%; in the assay with TK-10 renal it was 54.1%; in the assay with ACHN renal, 41.4%. In addition, the growth in the assay on CAKI-1 renal is 20.6%; in the assay with A498 renal, -6.1% (active); with CCRF-CEM leukemia, 14.1%; with MOLT-4 leukemia, 16%; in the assay on SR leukemia, 24.5%; with RPMI-8226 leukemia it was -2.62% (active). Also, the growth was 30.3% with OVCAR-8 ovarian; 49.8% with OVCAR-5 ovarian; 58.9% with OVCAR-4 ovarian; 30.6% with SK-OV-3 ovarian; 27% in the assay on IGROV1 ovarian; 1.75% (active) in the assay with OVCAR-3 ovarian. Besides, the growth is 5.86% (active) with HS 578T breast and 50% in the assay on NCI/ADR-RES ovarian.
With `COc1ccc(/C=C/C(=O)c2cc(O)ccc2O)cc1`, the growth in the assay with SK-MEL-2 melanoma was 101%; in the assay with EKVX NSCLC, 93%; in the assay with SN12C renal, 93.7%; in the assay on UO-31 renal, 73.1%; in the assay with TK-10 renal it was 95.3%; in the assay with ACHN renal it was 84.9%. Further, the growth is 67.7% with CAKI-1 renal; 109% with A498 renal; 41.1% in the assay with CCRF-CEM leukemia; 79.2% in the assay with MOLT-4 leukemia; 71.9% with SR leukemia; 45.8% in the assay on RPMI-8226 leukemia. Besides, the growth in the assay on OVCAR-8 ovarian is 88.6%; with OVCAR-5 ovarian it was 108%; in the assay with OVCAR-4 ovarian it was 136%; with SK-OV-3 ovarian, 115%; in the assay with IGROV1 ovarian it was 83.4%; in the assay with OVCAR-3 ovarian, 83.4%. The growth with HS 578T breast was 106%; in the assay on NCI/ADR-RES ovarian it was 91.8%.
`Cc1ccc(O)c(N2C(=NCc3ccco3)NS(=O)(=O)c3cnccc32)c1`: the growth is 106% with SK-MEL-2 melanoma; 101% in the assay with EKVX NSCLC; 101% in the assay with SN12C renal; 91.2% in the assay on UO-31 renal; 124% in the assay with TK-10 renal; 106% in the assay on ACHN renal. For the same compound, the growth was 68.4% in the assay with CAKI-1 renal; 109% with A498 renal; 61.2% in the assay with CCRF-CEM leukemia; 87.9% with MOLT-4 leukemia; 71.3% in the assay on SR leukemia; 65.7% with RPMI-8226 leukemia. Further, the growth in the assay with OVCAR-8 ovarian is 64.5%; in the assay on OVCAR-5 ovarian, 92.4%; in the assay on OVCAR-4 ovarian, 107%; in the assay with SK-OV-3 ovarian it was 117%; with IGROV1 ovarian, 94.2%; in the assay with OVCAR-3 ovarian, 96.9%. Besides, the growth in the assay with HS 578T breast is 113%; in the assay with NCI/ADR-RES ovarian, 95.2%.
As for `O=C1Nc2cc(-c3ccc(O)cc3)ccc2/C1=C/c1ccc[nH]1`, the growth is 2.16% (active) with SK-MEL-2 melanoma; 12% with EKVX NSCLC; 13.6% in the assay on SN12C renal; -3.39% (active) in the assay on UO-31 renal; 17.7% with TK-10 renal; 4.81% (active) with ACHN renal. Moreover, the growth is 2.43% (active) in the assay on CAKI-1 renal; -3.08% (active) with A498 renal; 6% (active) in the assay with CCRF-CEM leukemia; 7.4% (active) in the assay on MOLT-4 leukemia; 5.01% (active) in the assay on SR leukemia; 3.47% (active) with RPMI-8226 leukemia. Besides, the growth is 12.3% with OVCAR-8 ovarian; 19% with OVCAR-5 ovarian; 26.3% in the assay with OVCAR-4 ovarian; 8.32% (active) with SK-OV-3 ovarian; 13% in the assay with IGROV1 ovarian; 4.63% (active) in the assay on OVCAR-3 ovarian. In addition, the growth with HS 578T breast was 18.1%; in the assay with NCI/ADR-RES ovarian, -1.85% (active).
